Laboratory results: PubChem BioAssay (Tox21)
Where “and” joins values, the source holds several entries; their conditions need not be identical. Equal values may be shown once. Inconclusive results are not listed. Entries that show only a call come without a potency. Calls of active or inactive are those of the source. Unless noted, the call rests on the fitted dose curve.

experiment: qHTS assay to identify small molecule agonists of the endoplasmic reticulum stress response signaling pathway (AID 1159516; active means well fitted activation curve with a large enough effect in the signal ratio in the repeat runs, not every such curve was filed as active; the % refers to the signal ratio); conditions: ESRE-bla HeLa, ER stress beta-lactamase reporter, 5 h; series mostly up to 61 µM
Outline: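 For this screen, HeLa cells stably carrying beta-lactamase under the ER stress response element received test compounds, positive controls or DMSO for 5 hr at 37 C; B/G FRET substrate was then added and dual-wavelength emission recorded.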

SMILES | outcome
CN(C)c1ccc(C(=O)c2ccc(N(C)C)cc2)cc1 | inactive
CCN(N=O)C(N)=O | inactive
Cc1c(COC(=O)[C@@H]2[C@H](/C=C(\Cl)C(F)(F)F)C2(C)C)cccc1-c1ccccc1 | inactive
CC(C)c1ccc(CO)cc1 | inactive
O=[N+]([O-])c1c(Cl)c(Cl)c(Cl)c(Cl)c1Cl | inactive
CC(C)C(=O)OCC(C)(C)C(OC(=O)C(C)C)C(C)C (stereo unspecified) | inactive
C#CCOS(=O)OC1CCCCC1Oc1ccc(C(C)(C)C)cc1 (stereo unspecified) | inactive
CCOc1cc(C=O)ccc1O | inactive
COc1ccc(C(CN(C)C)C2(O)CCCCC2)cc1 (stereo unspecified) | inactive
CCOP(=S)(OCC)O/N=C(\C#N)c1ccccc1 | inactive
COC(=O)c1sccc1S(=O)(=O)NC(=O)Nc1nc(C)nc(OC)n1 | inactive
NNC(=S)NN | inactive
CCOc1cc(Oc2ccc(C(F)(F)F)cc2Cl)ccc1[N+](=O)[O-] | inactive
NCc1cccnc1 | inactive
NC(=S)Nc1ccccc1 | inactive
O=P(Oc1ccccc1)(Oc1ccccc1)Oc1ccccc1 | inactive
Nc1c(Cl)cc([N+](=O)[O-])cc1Cl | inactive
CC(C)(c1cc(Cl)c(O)c(Cl)c1)c1cc(Cl)c(O)c(Cl)c1 | inactive
CC(C)Oc1cc(-n2nc(C(C)(C)C)oc2=O)c(Cl)cc1Cl | inactive

SMILES | outcome
CCCCCCOC(=O)c1ccccc1C(=O)OCCCCCC | inactive
O=Cc1ccco1 | inactive
N[C@@H](Cc1ccc(N(CCCl)CCCl)cc1)C(=O)O | inactive
Oc1cc(Cl)ccc1Oc1ccc(Cl)cc1Cl | inactive
Nc1ccc(Cl)cc1N | inactive
CCCCCc1cc(O)cc(O)c1 | inactive
ClC1C(Cl)C(Cl)C(Cl)C(Cl)C1Cl (stereo unspecified) | inactive
C=C(C)C(=O)OCC1CO1 (stereo unspecified) | inactive
O=C(CCl)c1ccccc1 | inactive
C=C(C)[C@H]1Cc2c(ccc3c2O[C@@H]2COc4cc(OC)c(OC)cc4[C@@H]2C3=O)O1 | inactive
CCC(=O)O[C@H]1CC[C@H]2[C@@H]3CCC4=CC(=O)CC[C@]4(C)[C@H]3CC[C@]12C | inactive
CCCCCCCCOC(=O)c1ccccc1C(=O)OCCCCCCCC | inactive
CCCCC(CC)COC(=O)c1ccc(C(=O)OCC(CC)CCCC)c(C(=O)OCC(CC)CCCC)c1 (stereo unspecified) | inactive
Nc1ccncc1 | inactive
CC(C)(C)c1ccccc1O | inactive
c1nc[nH]n1 | inactive
Nn1cnnc1 | inactive
Cc1ccccc1[N+](=O)[O-] | inactive
O=S(=O)(Oc1ccc(Cl)cc1)c1ccc(Cl)cc1 | inactive

experiment: qHTS assay to identify small molecule agonists of the endoplasmic reticulum stress response signaling pathway - cell viability counter screen (AID 1159517); conditions: ESRE-bla HeLa viability, CellTiter-Glo luminescence, 5 h; series mostly up to 61 µM; further: nearly all actives have a fitted effect of over 50% in size; further: potency means the concentration at half of the fitted maximal effect
Outline: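 ESRE-bla HeLa cells (1,500/well) were plated overnight at 37 C and exposed to compounds for 5 hr. After the 2 hr beta-lactamase substrate read, CellTiter-Glo went into the same wells, and luminescence was read after 30 min at room temperature.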

SMILES | Potency
CN(C)c1ccc(C(=O)c2ccc(N(C)C)cc2)cc1 | inactive
CCN(N=O)C(N)=O | inactive
Cc1c(COC(=O)[C@@H]2[C@H](/C=C(\Cl)C(F)(F)F)C2(C)C)cccc1-c1ccccc1 | inactive
CC(C)c1ccc(CO)cc1 | inactive
O=[N+]([O-])c1c(Cl)c(Cl)c(Cl)c(Cl)c1Cl | inactive
CC(C)C(=O)OCC(C)(C)C(OC(=O)C(C)C)C(C)C (stereo unspecified) | inactive
C#CCOS(=O)OC1CCCCC1Oc1ccc(C(C)(C)C)cc1 (stereo unspecified) | inactive
CCOc1cc(C=O)ccc1O | inactive
COc1ccc(C(CN(C)C)C2(O)CCCCC2)cc1 (stereo unspecified) | inactive
CCOP(=S)(OCC)O/N=C(\C#N)c1ccccc1 | inactive
COC(=O)c1sccc1S(=O)(=O)NC(=O)Nc1nc(C)nc(OC)n1 | inactive
NNC(=S)NN | inactive
CCOc1cc(Oc2ccc(C(F)(F)F)cc2Cl)ccc1[N+](=O)[O-] | inactive
NCc1cccnc1 | inactive
NC(=S)Nc1ccccc1 | inactive
O=P(Oc1ccccc1)(Oc1ccccc1)Oc1ccccc1 | inactive
Nc1c(Cl)cc([N+](=O)[O-])cc1Cl | inactive
CC(C)(c1cc(Cl)c(O)c(Cl)c1)c1cc(Cl)c(O)c(Cl)c1 | 43.7 µM (active) and 43.6 µM (active)
CC(C)Oc1cc(-n2nc(C(C)(C)C)oc2=O)c(Cl)cc1Cl | inactive

SMILES | Potency
CCCCCCOC(=O)c1ccccc1C(=O)OCCCCCC | inactive
O=Cc1ccco1 | inactive
N[C@@H](Cc1ccc(N(CCCl)CCCl)cc1)C(=O)O | inactive
Oc1cc(Cl)ccc1Oc1ccc(Cl)cc1Cl | 20 µM (active)
Nc1ccc(Cl)cc1N | inactive
CCCCCc1cc(O)cc(O)c1 | inactive
ClC1C(Cl)C(Cl)C(Cl)C(Cl)C1Cl (stereo unspecified) | inactive
C=C(C)C(=O)OCC1CO1 (stereo unspecified) | inactive
O=C(CCl)c1ccccc1 | inactive
C=C(C)[C@H]1Cc2c(ccc3c2O[C@@H]2COc4cc(OC)c(OC)cc4[C@@H]2C3=O)O1 | inactive
CCC(=O)O[C@H]1CC[C@H]2[C@@H]3CCC4=CC(=O)CC[C@]4(C)[C@H]3CC[C@]12C | 54.9 µM (active) and 21.3 µM (active)
CCCCCCCCOC(=O)c1ccccc1C(=O)OCCCCCCCC | inactive
CCCCC(CC)COC(=O)c1ccc(C(=O)OCC(CC)CCCC)c(C(=O)OCC(CC)CCCC)c1 (stereo unspecified) | inactive
Nc1ccncc1 | inactive
CC(C)(C)c1ccccc1O | inactive
c1nc[nH]n1 | inactive
Nn1cnnc1 | inactive
Cc1ccccc1[N+](=O)[O-] | inactive
O=S(=O)(Oc1ccc(Cl)cc1)c1ccc(Cl)cc1 | inactive
